# Assay results from PubChem BioAssay AID2551 (National Center for Advancing Translational Sciences (NCATS), 2010).
# About 17,000 (5.5%) of roughly 310,000 compounds were called active. Where a call stands in place of a potency, no number is given. Inconclusive results (about 11%) are left out. Many of the other results were omitted from the sample, so actives are more common in it than they were. Values without a mark were called inactive. Calls come from the whole dose curve; as a rule, active = well fitted inhibition curve with a large enough effect; inconclusive = small, poorly fitted or top-dose-only effect, or effect the other way; inactive = no such curve, though single readings can be large or run the other way.
# Target: Nuclear receptor ROR-gamma (Mus musculus) (UniProt P51450)
# Test: qHTS for inhibitors of ROR gamma transcriptional activity; note: nearly all actives have a fitted effect of over 60% in size
# Conditions: Drosophila S2 Gal4-RORgamma UAS-luciferase reporter, 20 h; series mostly up to 53.6 µM
# Summary of the method: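 Stably transfected Drosophila Schneider cells are the test system, with ROR gamma fused to Gal4 and luciferase under UAS control; luminescence is read after 20 hr of 700 uM copper sulfate induction at ambient temperature.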
# Potency is the fitted concentration of half-maximal effect.
# Sequence of Nuclear receptor ROR-gamma (Mus musculus) (P51450 whole entry, looked up): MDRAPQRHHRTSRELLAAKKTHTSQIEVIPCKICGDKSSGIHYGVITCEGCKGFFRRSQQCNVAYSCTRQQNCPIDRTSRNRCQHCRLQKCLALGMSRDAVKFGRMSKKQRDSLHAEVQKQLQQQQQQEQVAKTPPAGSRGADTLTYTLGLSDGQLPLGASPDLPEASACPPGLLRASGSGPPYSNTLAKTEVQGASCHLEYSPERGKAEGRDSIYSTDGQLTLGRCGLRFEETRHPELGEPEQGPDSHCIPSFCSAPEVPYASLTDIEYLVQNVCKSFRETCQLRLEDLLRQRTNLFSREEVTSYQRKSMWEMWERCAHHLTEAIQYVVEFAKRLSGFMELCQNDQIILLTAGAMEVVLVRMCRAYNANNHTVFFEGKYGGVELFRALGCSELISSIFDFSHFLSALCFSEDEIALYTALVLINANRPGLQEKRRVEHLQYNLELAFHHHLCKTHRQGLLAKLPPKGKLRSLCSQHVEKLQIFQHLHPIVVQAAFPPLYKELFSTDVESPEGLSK
Structure (SMILES),Potency,"activity change, negative = inhibition"
Cc1cc(=O)oc2cc(OC(C)C(=O)NCCc3ccc(S(N)(=O)=O)cc3)ccc12 (configuration not stated),inactive,
Cc1ccccc1/C=C\c1nc(O)c([N+](=O)[O-])c(=O)[nH]1,inactive,
C=C1C(=CC=C2CCC[C@@]3(C)[C@@H]2CC[C@H]3[C@H](C)CCCC(C)C)C[C@@H](O)C[C@@H]1O,12.6 µM (active),
O=C(CCc1n[nH]c(=O)[nH]c1=O)N/N=C/c1ccc(Br)o1,inactive,
O=C(C1CC(=O)N(c2ccc(F)cc2)C1)N1CCN(c2ccccc2)CC1 (configuration not stated),inactive,
COc1ccc(C(C)NC(=S)NC2CCCCC2)cc1OC (configuration not stated),11.2 µM (active),
COc1ccc(NC(=O)CNC(=O)Cc2ccccc2)cc1OC,inactive,
CC(C)c1ccc2oc(=O)cc(CN3CCN(Cc4ccccc4)CC3)c2c1,inactive,
Cc1nc2cc(C(F)(F)F)ccc2n1CCNc1nc(-c2cc(Cl)c(N)c(Cl)c2)cs1,17.8 µM (active),
CCOC(=O)c1c(NC(=S)NC(=O)/C=C/c2cccs2)sc(C)c1C,1.26 µM (active),
CC(=O)Oc1c2c(c3c(c1CC=C(C)C)O[C@@]14C(=CC5CC1C(C)(C)OC4(C/C=C(\C)C(=O)O)C5=O)C3=O)OC(C)(CCC=C(C)C)C=C2 (some centres not stated),5.62 µM (active),
COc1ccc(CN(C)C(=O)Cc2ccsc2)c(OC)c1OC,inactive,
NS(=O)(=O)c1ccc2nc(NC(=O)CS(=O)(=O)c3ccc(F)cc3)sc2c1,inactive,
COc1ccccc1-c1nnc(NC(=O)c2cccc(N3C(=O)CCC3=O)c2)o1,11.2 µM (active),
CCn1c(C(O)c2cc(OC)ccc2OC)nc2ccccc21 (configuration not stated),inactive,
CCCN1C2CCCC1CC(NC(=O)NC13CC4CC(CC(C4)C1)C3)C2 (configuration not stated),inactive,
O=C(Nc1ccc(C(=O)NCc2ccccc2Cl)cc1)C1=CSCCO1,inactive,
Cc1ccc(N(C(=O)CNC(=O)c2ccco2)C(C(=O)NC2CCCC2)c2ccncc2)cc1 (configuration not stated),inactive,
CCCc1nc2sc3c(c2c(=O)n1NC(=O)CCCl)CCCC3,inactive,
C[C@H](NC(=O)C1CC(=O)N(c2ccc3c(c2)OCO3)C1)C(=O)NCc1ccco1 (some centres not stated),inactive,
Cc1ccc(NC(=O)C(=O)NCc2ccco2)c(C)c1,inactive,
Cc1ccc(CN(CC(=O)NCC2CCCO2)S(=O)(=O)c2ccc(C)cc2)cc1 (configuration not stated),inactive,

Structure (SMILES),Potency,"activity change, negative = inhibition"
CN(C(=O)CN1C(=O)/C(=C/c2ccc(Cl)cc2)SC1=S)C1CCS(=O)(=O)C1 (configuration not stated),inactive,
CC(Oc1cc2oc(=O)c3c(c2cc1Cl)CCCC3)C(=O)NCc1ccncc1 (configuration not stated),inactive,
NS(=O)(=O)c1ccc(NC(=S)NC(=O)c2cccnc2)cc1,inactive,
CC1CC(=O)N(CC(=O)Nc2cccc(Cl)c2)c2ccccc2S1(=O)=O (configuration not stated),inactive,
COCCNc1nc(N)c([N+](=O)[O-])c(N2CCCCCC2)n1,inactive,
CC1CCN(C(=O)c2ccccc2NC(=O)Cc2ccccc2)CC1,inactive,
C(=N\Nc1ccc2ccccc2n1)/c1ccc2c(c1)OCO2,8.91 µM (active),
O=C1CSC(=S)N1c1ccc(Cl)c(Cl)c1,inactive,
COc1ccc2c(Cl)c(C(=O)NCc3ccco3)sc2c1,inactive,
O=C1/C(=C/c2ccc3c(c2)OCO3)Oc2cc(OCC(=O)N3CC(O)C[C@H]3C(=O)O)ccc21 (some centres not stated),inactive,
CCOc1ccc(NS(=O)(=O)c2ccc(C)c(C(N)=O)c2)cc1,inactive,
CCOC(=O)c1c(NC(=O)CCl)sc(C(=O)N(CC)CC)c1C,20 µM (active),
COc1ccccc1-c1nnc(SCC(=O)Nc2ccccc2)o1,inactive,
COc1ccc(C(=O)NC(=S)Nc2ccc(Cl)cn2)cc1OC,7.94 µM (active),
Cc1nnc(N/N=C/c2cccs2)[nH]c1=O,inactive,
COc1ccc(/C=C/C(=O)NC(=S)N2CCCC(C(N)=O)C2)cc1 (configuration not stated),inactive,
CC(C)=C(NC(=O)c1ccco1)C(=O)NCCc1nc2ccccc2[nH]1,inactive,
C/C(CC(C)C)=N\Oc1nc(C)cc(C)n1,6.31 µM (active),
COc1ccc(NC(=O)CCC(=O)Nc2cc(OC)c(NC(=O)c3ccco3)cc2OC)c(OC)c1,inactive,
CCOC(=O)c1sc(NC(=O)c2cc(S(=O)(=O)N3CCOCC3)ccc2C)nc1C,inactive,
CC(C)(C)SCCNC(=O)c1cccc([N+](=O)[O-])c1,inactive,
c1ccc2c(c1)CCc1snnc1-2,inactive,

Structure (SMILES),Potency,"activity change, negative = inhibition"
Cc1ccc(N(CC(=O)NC2CCCCC2)C(=O)CCCC(=O)Nc2ccccn2)c(C)c1,inactive,
Cc1n[nH]c(=O)n1-c1ccc(Oc2ccccc2)cc1,2.82 µM (active),
Cc1csc(=Nc2ccccc2)n1CCO,inactive,
Cn1c(Nc2ccccc2)cc(=O)n(C)c1=O,inactive,
COc1cccc(NC(=O)C(=O)c2cn(CC(=O)N3CCOCC3)c3ccccc23)c1,inactive,
COc1ccc(/C=N/NC(=O)c2ccccc2)cc1OS(=O)(=O)c1ccccc1,inactive,
OCC(CO)NC1C[C@](O)(CO)[C@@H](O)[C@H](O)[C@H]1O (some centres not stated),,4.55% [at 10 µM]
Cc1ccccc1OCC(=O)NNC(=O)c1cc(S(=O)(=O)N(C)C)ccc1N1CCCC1,inactive,
Cc1cccc(NC(=O)/C(=C\c2ccco2)NC(=O)c2ccccc2)c1,inactive,
CCCn1c(NC(=O)C23CC4CC(CC(O)(C4)C2)C3)nc2ccccc21,0.708 µM (active),
COc1cc(C(=O)NC2CCN(Cc3ccccc3)CC2)cc(Cl)c1OC(C)C,inactive,
COc1ccc(OCCCCN2CCC(C)CC2)cc1,inactive,
O=C(C[n+]1cc(Br)cc2ccccc21)c1ccc(F)cc1,inactive,
CC(C)C[C@H](NC(=O)N1CC(=O)Nc2ccccc21)C(=O)N[C@H](Cc1ccccc1)C(=O)O,inactive,
C=CCn1c(COc2ccccc2)nnc1SCC(=O)NCC(=O)OCC,inactive,
Cc1onc(-c2c(Cl)cccc2Cl)c1C(=O)NNC(=O)c1c(-c2c(Cl)cccc2Cl)noc1C,inactive,
Cc1ccc(C2C3=C(Nc4[nH]n(-c5ccccc5)c(=O)c42)c2ccccc2C3=O)cc1 (configuration not stated),inactive,
Clc1ccc2nc(-c3ccccc3)nc(C(Cl)Cl)c2c1,inactive,
COc1ccc(C(=O)/C=C/Nc2ccccn2)cc1,3.55 µM (active),
CCOc1ccc(OCC(=O)Nc2c3c(nn2C(C)(C)C)CS(=O)(=O)C3)cc1,inactive,
CN1CCN(C(=O)CCc2nc(-c3ccc(Cl)cc3)no2)CC1,inactive,
Cc1cc(C)cc(NC(=O)C2CCCN2S(=O)(=O)c2cccc3cccnc23)c1 (configuration not stated),inactive,

Structure (SMILES),Potency,"activity change, negative = inhibition"
Cc1ccc(SC(CC(=O)c2ccc(C(C)(C)C)cc2)C(=O)O)cc1 (configuration not stated),1.41 µM (active),
COCc1ccc(C(=O)NC2CC(C)(C)Cc3c2cnn3-c2ccc(C)cc2)o1 (configuration not stated),inactive,
Cc1ccc(Nc2nc(-c3sc(NC(=O)c4ccccc4)nc3C)cs2)cc1,inactive,
CC1=C(C(=O)OC(C)(C)C)C(c2ccc(Br)cc2)NC(=O)N1CCCC(=O)O (configuration not stated),inactive,
Cn1cc[n+](C)c1COc1ccc(C=O)cc1,,-16.6% [at 1.91 µM]
Cc1nnc(SCC(=O)N2CCN(c3ccccc3)CC2)n1-c1ccccc1,inactive,
CCOC(=O)Cn1c(O)c(N=NC(=O)CNC(=O)Cc2ccccc2)c2ccccc21,inactive,
O=C(Nc1ccccc1F)c1ccc2c(c1)OCO2,inactive,
CC(C)CC(=O)Nc1nnc(S(=O)(=O)N(C)c2ccc(Cl)cc2)s1,inactive,
O=C(CO/N=C/c1ccccc1O)NNC(=O)c1ccccc1Cl,20 µM (active),
O=C(NC(=S)N1CCCCC1c1cccnc1)c1ccccc1 (configuration not stated),0.794 µM (active),
Cc1ccc(-c2ccc(/C=C(\C#N)C(N)=S)o2)c([N+](=O)[O-])c1,11.2 µM (active),
Cc1nonc1NC(=O)c1oc2ccccc2c1C,inactive,
Cc1ccccc1-c1n[nH]c(=S)n1C,2.82 µM (active),
CN(C)Cc1c(C(=O)N/N=C/c2ccccc2OCc2ccc(F)cc2)nnn1-c1nonc1N,inactive,
CCOc1c(Cl)cc(/C=N/O)cc1OC,inactive,
Cc1ccc(CNC(=O)C2(C(F)(F)F)C/C(=C\Cc3ccccc3)CCCO2)o1 (configuration not stated),inactive,
Cc1ccc(S(=O)(=O)N2CCN(C(=O)N3CCOCC3)CC2)c(C)c1,inactive,
COCC(=O)N1CCc2ccc(NC(=O)c3ccccc3Cl)cc2C1,,8.09% [at 1.91 µM]
O=C(CCc1ccccc1F)N1CCN(c2ccccc2)CC1,inactive,
Cc1c(C(=O)NC(C)C2CC3CCC2C3)cccc1[N+](=O)[O-] (configuration not stated),inactive,
CCn1c2ccccc2c2cc(NC(=O)CNC)ccc21,inactive,

Structure (SMILES),Potency,"activity change, negative = inhibition"
COc1ccc(N2CCC(N3CCN(C)C(CCO)C3)CC2)cc1 (configuration not stated),inactive,
O=C(NCc1ccccn1)[C@]1(C(F)(F)F)C[C@H](CCc2ccccc2)CCCO1,inactive,
O=C(N/N=C/c1ccccn1)c1ccc(S(=O)(=O)N2CCCCCC2)cc1,inactive,
O=C(Nc1ccc(NC(=O)c2cccs2)cn1)c1ccco1,11.2 µM (active),
COc1ccc(CNC(=O)COc2cccnc2[N+](=O)[O-])cc1,inactive,
O=C(Nn1cnnc1)c1cc(Cl)ccc1Cl,inactive,
N#C/C=C/N1CCN(Cc2ccc3c(c2)OCO3)CC1,inactive,
Cc1ccc(NC(=S)N2CCN(c3ncccn3)CC2)cc1C,12.6 µM (active),
CCCCNC(=S)NNC(=O)c1cc(C)on1,10 µM (active),
COc1ccc(OCC(=O)Nc2ccc(N3CCC(C)CC3)cc2)cc1,inactive,
Cc1cc(C)cc(NC(=O)NCc2ccccn2)c1,inactive,
COc1ccccc1-n1c(CNC(=O)c2ccccc2)nnc1SCC(=O)Nc1nnc(C)s1,inactive,
Cc1cc(C)nc(Nc2ncn[nH]2)n1,inactive,
COc1cc(OC)c(NC(=O)c2ccc(Br)o2)cc1Cl,inactive,
Cc1cccc(CNS(=O)(=O)c2ccc(-c3cnc(C4CC4)o3)cc2)c1,inactive,
CC1=NN(C(=O)CCc2ccccc2O)C(O)(C(F)(F)F)C1 (configuration not stated),8.91 µM (active),
COc1cccc(CNC(=O)COc2cc(O)c3c(c2)OC(C)(C)CC3=O)c1,inactive,
C=CCn1c(C23CC4CC(CC(C4)C2)C3)n[nH]c1=S,2.82 µM (active),
Cc1nn(C)cc1C(=O)Nc1ccccc1Br,inactive,
